{"source": "PubChem BioAssay (NCATS)", "note": "Calls of active or inactive are those of the source. The call rests on the fitted dose curve.", "data": [{"experiment": "qHTS drug screen for cell cycle checkpoint inhibitors in PARPi-resistant BRCA-mutant ovarian cancer cell lines. (AID 1963452)", "conditions": "PEO1/OlaR viability, CellTiter-Glo luminescence, 96 h; stronger effect = lower value", "summary_of_the_method": "(§1)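 PEO1, PEO4 and PEO1/OlaR ovarian cancer cells, 600 per well, exposed 96 h at 37C to a dilution series. Viability read by CellTiter-Glo luminescence, normalized to DMSO and empty wells; activity summarized as Z-AUC.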", "values": [{"compound": "O=c1cc(-c2ccc(O)c(O)c2)oc2cc(O)cc(O)c12", "Z-AUC": "0.185 (inactive)"}, {"compound": "c1ccc(-c2oc3ncnc(NC[C@@H]4CCCO4)c3c2-c2ccccc2)cc1", "Z-AUC": "-1.81 (inactive)"}, {"compound": "CN[C@@H](C)[C@H]1[C@H](O)C[C@@]2(C)[C@@H]3CC[C@H]4C(C)(C)[C@@H](NC)CC[C@@]45C[C@@]35CC[C@]12C", "Z-AUC": "0.117 (inactive)"}, {"compound": "OC(c1cc(C(F)(F)F)nc2c(C(F)(F)F)cccc12)C1CCCCN1", "note": "(stereo not given)", "Z-AUC": "0.945 (inactive)"}, {"compound": "CNC(=O)[C@H](Cc1ccccc1)NC(=O)[C@H](CC(C)C)[C@H](CSc1cccs1)C(=O)NO", "Z-AUC": "-0.0435 (inactive)"}, {"compound": "N#CC(c1ccnc(NCCc2cccnc2)n1)c1nc2ccccc2s1", "note": "(stereo not given)", "Z-AUC": "1.07 (inactive)"}, {"compound": "O=C1C(c2c(O)[nH]c3ccccc23)=Nc2ccccc21", "Z-AUC": "0.207 (inactive)"}, {"compound": "Cc1cc(-c2ncc(CC(=O)Nc3ccc(-c4cnccn4)cn3)cc2C)ccn1", "Z-AUC": "-1.15 (inactive)"}, {"compound": "C[C@@]1(c2cc(-c3cncnc3)c(F)cc2F)CCSC(N)=N1", "Z-AUC": "0.854 (inactive)"}, {"compound": "Nc1ccn([C@@H]2O[C@H](CO)[C@@H](O)[C@H]2O)c(=O)n1", "Z-AUC": "0.821 (inactive)"}, {"compound": "O=C1CN2Cc3c(ccc(Cl)c3Cl)N=C2N1", "Z-AUC": "-0.36 (inactive)"}, {"compound": "CNC(=O)c1cc(COc2nnc(Nc3ccc(Cl)cc3)c3ccoc23)ccn1", "Z-AUC": "0.731 (inactive)"}, {"compound": "CC(C)(C)c1nc(-c2cccc(NS(=O)(=O)c3c(F)cccc3F)c2F)c(-c2ccnc(N)n2)s1", "Z-AUC": "1.26 (inactive)"}, {"compound": "COc1ccc(-c2cc3nccn3c(Nc3ncccc3C(N)=O)n2)cc1OC", "Z-AUC": "0.398 (inactive)"}, {"compound": "NC(=O)c1ccc(N(C(N)=O)c2c(F)cccc2F)nc1-c1ccc(F)cc1F", "Z-AUC": "-0.305 (inactive)"}, {"compound": "O=C(CC12CC3CC(CC(C3)C1)C2)Nc1cccc2nc(NCCNCCO)ccc12", "Z-AUC": "0.783 (inactive)"}, {"compound": "Cc1ccc(C2=Nc3ccc(Cl)cc3OC2)cc1", "Z-AUC": "1.28 (inactive)"}, {"compound": "COc1ccc(CCC(=O)Nc2nc3ccc(Cl)cc3s2)cc1OC", "Z-AUC": "-1.42 (inactive)"}, {"compound": "O=C(Nc1cccc(Cl)c1)Nc1ncc(CCNc2ncnc3ccsc23)s1", "Z-AUC": "-0.664 (inactive)"}, {"compound": "COc1cc2c(cc1Cc1cccc(Cl)c1F)c(=O)c(C(=O)O)cn2[C@H](CO)C(C)C", "Z-AUC": "1.07 (inactive)"}, {"compound": "C[C@@H](O[C@H]1OCCN(Cc2n[nH]c(=O)[nH]2)[C@@H]1c1ccc(F)cc1)c1cc(C(F)(F)F)cc(C(F)(F)F)c1", "Z-AUC": "-0.0654 (inactive)"}, {"compound": "CC(C)C[C@H](NC(=O)c1cc2ccccc2s1)C(=O)N1CCN(C(=O)[C@H](CO)NS(=O)(=O)c2ccc(Cl)cc2Cl)CC1", "Z-AUC": "-0.613 (inactive)"}, {"compound": "Cc1cccc(Nc2nc(N[C@@H]3CCCC[C@H]3N)ncc2C(N)=O)c1", "Z-AUC": "-0.597 (inactive)"}, {"compound": "CC(C)(O)CC(=O)NCCn1ccc2ncnc(Nc3ccc(Oc4cccc(C(F)(F)F)c4)c(Cl)c3)c21", "Z-AUC": "0.0129 (inactive)"}, {"compound": "O=C(CO)N1CCC(c2[nH]nc(-c3ccc(Cl)cc3)c2-c2ccncn2)CC1", "Z-AUC": "-0.00709 (inactive)"}, {"compound": "C[C@@H](N)c1ccc(C(=O)Nc2ccnc3[nH]ccc23)cc1", "Z-AUC": "0.345 (inactive)"}, {"compound": "CN(C)CC[C@H](CSc1ccccc1)Nc1ccc(S(=O)(=O)NC(=O)c2ccc(N3CCN(Cc4ccccc4-c4ccc(Cl)cc4)CC3)cc2)cc1[N+](=O)[O-]", "Z-AUC": "-0.74 (inactive)"}, {"compound": "COc1cc2nccc(Oc3ccc(NC(=O)Nc4ccc(F)cc4F)c(F)c3)c2cc1OC", "Z-AUC": "0.868 (inactive)"}, {"compound": "CN1c2ccccc2C(=O)N2CCc3c([nH]c4ccccc34)C21", "note": "(stereo not given)", "Z-AUC": "0.807 (inactive)"}, {"compound": "CCC(C)SSc1ncc[nH]1", "note": "(stereo not given)", "Z-AUC": "-1.01 (inactive)"}, {"compound": "Cc1ccc2c(=O)c3cccc(CC(=O)O)c3oc2c1C", "Z-AUC": "0.508 (inactive)"}, {"compound": "CCCCc1ccc(NS(=O)(=O)c2ccc(C)c(C(=O)N3CCN(c4cccc(C)c4C)CC3)c2)cc1", "Z-AUC": "1.4 (inactive)"}, {"compound": "CCC(c1ccc(O)cc1)C(CC)c1ccc(O)cc1", "note": "(stereo not given)", "Z-AUC": "-0.216 (inactive)"}, {"compound": "CN(C)c1ccc(-c2nc3ncc(Cl)c(N4CCN(CC(=O)Nc5nccs5)CC4)c3[nH]2)cc1", "Z-AUC": "-1.63 (inactive)"}, {"compound": "O=C(O)c1ccc(O)c2ncc(N3CCOCC3)cc12", "Z-AUC": "-0.152 (inactive)"}]}, {"experiment": "qHTS drug screen for cell cycle checkpoint inhibitors in PARPi-resistant BRCA-mutant ovarian cancer cell lines. (AID 1963452)", "conditions": "PEO1/OlaR viability, CellTiter-Glo luminescence, 96 h; measured here: PEO1 parental Z-AUC; stronger effect = lower value", "summary_of_the_method": "as §1", "values": [{"compound": "O=c1cc(-c2ccc(O)c(O)c2)oc2cc(O)cc(O)c12", "Z-AUC": 0.49}, {"compound": "c1ccc(-c2oc3ncnc(NC[C@@H]4CCCO4)c3c2-c2ccccc2)cc1", "Z-AUC": -0.438}, {"compound": "CN[C@@H](C)[C@H]1[C@H](O)C[C@@]2(C)[C@@H]3CC[C@H]4C(C)(C)[C@@H](NC)CC[C@@]45C[C@@]35CC[C@]12C", "Z-AUC": 0.364}, {"compound": "OC(c1cc(C(F)(F)F)nc2c(C(F)(F)F)cccc12)C1CCCCN1", "note": "(stereo not given)", "Z-AUC": 0.285}, {"compound": "CNC(=O)[C@H](Cc1ccccc1)NC(=O)[C@H](CC(C)C)[C@H](CSc1cccs1)C(=O)NO", "Z-AUC": -0.157}, {"compound": "N#CC(c1ccnc(NCCc2cccnc2)n1)c1nc2ccccc2s1", "note": "(stereo not given)", "Z-AUC": 0.451}, {"compound": "O=C1C(c2c(O)[nH]c3ccccc23)=Nc2ccccc21", "Z-AUC": 0.824}, {"compound": "Cc1cc(-c2ncc(CC(=O)Nc3ccc(-c4cnccn4)cn3)cc2C)ccn1", "Z-AUC": -0.663}, {"compound": "C[C@@]1(c2cc(-c3cncnc3)c(F)cc2F)CCSC(N)=N1", "Z-AUC": 0.822}, {"compound": "Nc1ccn([C@@H]2O[C@H](CO)[C@@H](O)[C@H]2O)c(=O)n1", "Z-AUC": 1.45}, {"compound": "O=C1CN2Cc3c(ccc(Cl)c3Cl)N=C2N1", "Z-AUC": 0.71}, {"compound": "CNC(=O)c1cc(COc2nnc(Nc3ccc(Cl)cc3)c3ccoc23)ccn1", "Z-AUC": 0.432}, {"compound": "CC(C)(C)c1nc(-c2cccc(NS(=O)(=O)c3c(F)cccc3F)c2F)c(-c2ccnc(N)n2)s1", "Z-AUC": 1}, {"compound": "COc1ccc(-c2cc3nccn3c(Nc3ncccc3C(N)=O)n2)cc1OC", "Z-AUC": 0.401}, {"compound": "NC(=O)c1ccc(N(C(N)=O)c2c(F)cccc2F)nc1-c1ccc(F)cc1F", "Z-AUC": -0.387}, {"compound": "O=C(CC12CC3CC(CC(C3)C1)C2)Nc1cccc2nc(NCCNCCO)ccc12", "Z-AUC": 0.506}, {"compound": "Cc1ccc(C2=Nc3ccc(Cl)cc3OC2)cc1", "Z-AUC": 0.878}, {"compound": "COc1ccc(CCC(=O)Nc2nc3ccc(Cl)cc3s2)cc1OC", "Z-AUC": -0.917}, {"compound": "O=C(Nc1cccc(Cl)c1)Nc1ncc(CCNc2ncnc3ccsc23)s1", "Z-AUC": -1.1}, {"compound": "COc1cc2c(cc1Cc1cccc(Cl)c1F)c(=O)c(C(=O)O)cn2[C@H](CO)C(C)C", "Z-AUC": 0.736}, {"compound": "C[C@@H](O[C@H]1OCCN(Cc2n[nH]c(=O)[nH]2)[C@@H]1c1ccc(F)cc1)c1cc(C(F)(F)F)cc(C(F)(F)F)c1", "Z-AUC": -0.373}, {"compound": "CC(C)C[C@H](NC(=O)c1cc2ccccc2s1)C(=O)N1CCN(C(=O)[C@H](CO)NS(=O)(=O)c2ccc(Cl)cc2Cl)CC1", "Z-AUC": -0.17}, {"compound": "Cc1cccc(Nc2nc(N[C@@H]3CCCC[C@H]3N)ncc2C(N)=O)c1", "Z-AUC": -0.615}, {"compound": "CC(C)(O)CC(=O)NCCn1ccc2ncnc(Nc3ccc(Oc4cccc(C(F)(F)F)c4)c(Cl)c3)c21", "Z-AUC": -0.0981}, {"compound": "O=C(CO)N1CCC(c2[nH]nc(-c3ccc(Cl)cc3)c2-c2ccncn2)CC1", "Z-AUC": 0.349}, {"compound": "C[C@@H](N)c1ccc(C(=O)Nc2ccnc3[nH]ccc23)cc1", "Z-AUC": 0.635}, {"compound": "CN(C)CC[C@H](CSc1ccccc1)Nc1ccc(S(=O)(=O)NC(=O)c2ccc(N3CCN(Cc4ccccc4-c4ccc(Cl)cc4)CC3)cc2)cc1[N+](=O)[O-]", "Z-AUC": 0.0363}, {"compound": "COc1cc2nccc(Oc3ccc(NC(=O)Nc4ccc(F)cc4F)c(F)c3)c2cc1OC", "Z-AUC": 0.566}, {"compound": "CN1c2ccccc2C(=O)N2CCc3c([nH]c4ccccc34)C21", "note": "(stereo not given)", "Z-AUC": -0.272}, {"compound": "CCC(C)SSc1ncc[nH]1", "note": "(stereo not given)", "Z-AUC": -0.667}, {"compound": "Cc1ccc2c(=O)c3cccc(CC(=O)O)c3oc2c1C", "Z-AUC": 0.654}, {"compound": "CCCCc1ccc(NS(=O)(=O)c2ccc(C)c(C(=O)N3CCN(c4cccc(C)c4C)CC3)c2)cc1", "Z-AUC": 1.5}, {"compound": "CCC(c1ccc(O)cc1)C(CC)c1ccc(O)cc1", "note": "(stereo not given)", "Z-AUC": -0.74}, {"compound": "CN(C)c1ccc(-c2nc3ncc(Cl)c(N4CCN(CC(=O)Nc5nccs5)CC4)c3[nH]2)cc1", "Z-AUC": -1.25}, {"compound": "O=C(O)c1ccc(O)c2ncc(N3CCOCC3)cc12", "Z-AUC": -0.649}]}]}
